Compound activity deposited in PubChem by several laboratories.
CYP2C9 act = increases human cytochrome P450 2C9 activity; P11712; recombinant CYP2C9, luciferin-H conversion, luminescence; hits give high values; factor 1 = untreated enzyme, 0 = blocked; activation factor at 5 µM; 96,000 compounds, 1.4% hits;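 active = activation factor of 2 or more for CYP2C9 at a 5 µM dose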;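 also: 0 = sulfaphenazole-blocked wells and 1 = vehicle-only wells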
Target sequence (P11712 whole entry, looked up): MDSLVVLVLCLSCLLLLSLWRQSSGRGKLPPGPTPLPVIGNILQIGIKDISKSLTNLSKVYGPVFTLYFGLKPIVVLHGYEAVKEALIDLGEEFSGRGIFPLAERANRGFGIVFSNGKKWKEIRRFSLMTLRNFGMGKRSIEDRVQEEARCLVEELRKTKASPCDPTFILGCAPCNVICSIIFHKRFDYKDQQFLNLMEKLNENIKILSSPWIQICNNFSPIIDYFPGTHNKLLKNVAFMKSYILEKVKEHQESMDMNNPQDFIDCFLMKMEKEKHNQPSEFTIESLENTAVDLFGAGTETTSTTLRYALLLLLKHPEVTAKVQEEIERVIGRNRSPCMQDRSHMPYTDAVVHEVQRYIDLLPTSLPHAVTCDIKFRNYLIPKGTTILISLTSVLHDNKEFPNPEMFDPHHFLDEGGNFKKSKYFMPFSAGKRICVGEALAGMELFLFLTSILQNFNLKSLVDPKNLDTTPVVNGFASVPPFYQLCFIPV
CYP2C19 inhib = blocks human cytochrome P450 2C19; inhibition, % at 5 µM; P33261; CYP2C19 Supersomes, luciferin-H EGE luminescence, 30 min; 96,000 compounds, 21% hits;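 active = CYP2C19 inhibition above a set limit at 5 µM in the primary screen, cut at about 50% in these data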;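 also: plate controls were negative control wells for no effect and 2.5 mM tranylcypromine positive control for full effect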
CYP2C9 inh = human CYP2C9 inhibition; CYP2C9 Supersomes, luciferin-H conversion, luminescence; 96,000 compounds, 20% hits; P11712; AID 777; inhibition, % at 5 µM;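 active = blocking of liver enzyme CYP2C9 beyond about 50% at 5 µM, limit read from the data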
PostGolgi ctrl = yeast control strain growth, post-Golgi counter-screen | efflux-deficient yeast background strain, growth absorbance A615, 16 h | inhibition, % at 10 µM | 98,000 compounds, 5% hits | AID 738
CYP2C19 activ = activators of human cytochrome P450 2C19; recombinant CYP2C19, luciferin-H EGE luminescence; hits give high values; 0 = fully inhibited enzyme, 1 = untreated enzyme; AID 1025; P33261; 96,000 tested, under 10 active; activation factor at 5 µM;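 active = activation factor of at least 2 at 5 µM in the primary screen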;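 also: 0 = wells with 2.5 mM tranylcypromine and 1 = vehicle-only wells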
PostGolgi yeast = growth inhibition of a yeast mutant, post-Golgi transport screen; 98,000 compounds, 0.9% hits; inhibition, % at 10 µM; post-Golgi transport phenotypic cell assay; AID 739;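 also: yeast cells grown in 1536-well plates; yeast grown about 18 h at 30C before absorbance read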
Starred values were filed as active, the others as inactive. A selection: hits, their analogues and other compounds. The true share with any hit is near 32%. Rule as the data show it, unless noted: active = inhibition above about 30%; inactive = the rest.

SMILES	CYP2C9 act	CYP2C19 inhib	CYP2C9 inh	PostGolgi ctrl	CYP2C19 activ	PostGolgi yeast
COc1ccc2oc(C(F)(F)C(F)(F)F)cc(=O)c2c1	0.9	2	7	-6	1	-1
CCOC(=O)c1nn(-c2ccccc2F)c(C)c1C(C)=O	0.9	98*	5	8	0	10
COc1ccccc1NC(=O)C1CCCN(S(=O)(=O)c2cccc3nsnc23)C1 (stereo not given)	0.3	72*	71*	8	0.3	2
COc1ccc(/C=c2/sc3n(c2=O)NC2(c4ccccc4)N(C)C(=O)N(C)C2(c2ccccc2)N=3)cc1 (stereo not given)	0.4	40	60*	8	0.6	-3
CCCSc1nc(SCC(=O)NCc2ccccc2)c2c3c(sc2n1)COC(C)(CC)C3 (stereo not given)	0.8	5	15	10	0.9	2
CCOC(=O)COc1ccccc1C1Nc2ccccc2C(=O)N1c1cccc(Cl)c1 (stereo not given)	0.8	64*	17	13	0.4	44*
Cc1ccc(C(=O)N/C(=C\c2cccs2)C(=O)NC2CCCCC2)cc1	1.2	7	-23	11	0.9	0
C=CCn1c(SCc2c(C(=O)OC)sc(N)c2C(=O)OC)nnc1-c1ccc(Br)cc1	0.1	72*	87*	20	0.3	11
Cc1ccccc1-n1c(C)cc(/C=N/NC(=O)c2ccncc2)c1C	0.5	24	51*	23	0.8	-2
COc1ccc(/C=C/C(=O)Nc2sc3c(c2C(=O)NCc2cccnc2)CCCC3)cc1	0	75*	97*	52*	0.3	19
CC(C)C(OC(=O)C1CCCO1)C(=O)NC1CCCC1 (stereo not given)	1.1	-7	-10	6	1.1	4
O=C(NCc1ccco1)C12CC3CC(C1)CC(C(=O)NCc1ccco1)(C3)C2	1	14	-4	3	0.9	10
Cc1ccc2cc(CN(Cc3ccc(F)cc3)Cc3nnnn3C3CCCC3)c(=O)[nH]c2c1	0.9	19	9	41*	0.8	1
Cc1ccc(C(=O)CSc2cc(C)nc(SCC(=O)c3ccccc3)n2)cc1	0.3	33	73*	5	0.7	2
O=C(CSc1ccccn1)c1ccc(F)cc1	1	41	3	-1	0.6	14
CC(C)n1c(SCc2ccc(Cl)cc2)nc2c1c(=O)[nH]c(=O)n2C	0.5	50*	50	10	0.5	-3
Cc1nn(Cc2ccc(Cl)c(Cl)c2)c(C)c1NC(=O)c1cc(CC(C)C)on1	0.2	74*	82*	11	0.3	-1
CC(C)c1cc(NC(=O)C(C)(C)C)cc(C(C)C)c1O	1.3	-8	-25	6	1.1	6
CCCc1[nH]c(=O)c(C#N)c2c1COC(C)(C)C2	0.8	66*	20	7	0.3	4
Cn1nc(C(F)(F)F)c(/C=N/OC(=O)c2ccccc2Cl)c1SCc1ccccc1Cl	0.1	68*	93*	7	0.3	-4
Cc1ccc(-c2noc(CSc3nnc(CCc4ccccc4)n3-c3ccccc3)n2)cc1	0.2	83*	76*	18	0.2	2
O=C(CCSc1nc(-c2ccco2)cc(C(F)(F)F)n1)NCCc1ccccc1	0.5	39	51*	11	0.6	-4
CCOC(=O)N1CCN(C(=O)Nc2ccc(Cl)cc2Cl)CC1	1	44	2	9	0.6	9
CCCCN(CC)c1nc(N)c2c(N)nc(OCC)cc2c1C#N	0.9	0	14	76*	1	2
O=C(c1ccc(Cl)cc1Cl)C1(n2cncn2)Oc2ccccc2C1O (stereo not given)	0.1	99*	93*	96*	0	100*
SMILES	CYP2C9 act	CYP2C19 inhib	CYP2C9 inh	PostGolgi ctrl	CYP2C19 activ	PostGolgi yeast
COC(=O)C1=C(C)N=C2SC(C)C(=O)N2C1/C=C/c1ccccc1OC (stereo not given)	0.4	81*	63*	9	0.2	5
CC(C)(C)NC(=O)C(c1ccccc1F)N(Cc1ccco1)C(=O)c1csnn1 (stereo not given)	1	16	-4	6	0.8	4
COc1cc(NC(=O)c2ccco2)c(OC)cc1NC(=O)Nc1ccccc1Cl	0.4	85*	60*	-7	0.2	-4
CS(=O)(=O)N1CCC(C(=O)Nc2ccc(Cl)c(C(F)(F)F)c2)CC1	0.7	34	33	-8	0.7	-4
Cc1csc(NC(=O)CSc2nnc(C)s2)n1	1.1	-9	-6	1	1.1	-1
O=c1c2ccccc2nc2n1CC/C2=C/N1CCN(c2cccc(C(F)(F)F)c2)CC1	1.2	8	-16	1	0.9	7
